# Measured values: PubChem BioAssay (NCATS)
# “And” between values parts separate entries of the source, which are not always exact repeats. Equal values may be shown once. Results filed as inconclusive are left out. The source made the active and inactive calls. Unless noted, the call rests on the fitted dose curve; in most records, active means well fitted curve in the direction sought with a large enough effect; inconclusive means small, poorly fitted or top-dose-only effect, or another doubt; inactive means no such curve, though single readings can be large; an effect the other way counts as inactive or inconclusive.
# Tests used:
# [1] = AP1 Signaling Pathway (AID 357; active means well fitted curve in either direction with a large enough effect, not every such curve was filed as active;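 further: ME-180 reporter cells stimulated with EGF at its EC50 level; on the % scale 0 is the no-effect control and ±100 the full control effect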); conditions: ME-180 AP-1-bla reporter, EGF-induced, beta-lactamase ratio, 5 h
# Summary of the method: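 In this screen, ME-180 cells in Opti-MEM with 0.5% dialyzed FBS received EC50 EGF and compound titrations for 5 h. AP-1 reporter beta-lactamase was detected via CCF4 ratio, giving AC50 for positive and negative modulators.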
# [2] = NFAT Signaling Pathway (AID 444; active means well fitted curve in either direction with a large enough effect, not every such curve was filed as active;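 further: carbachol stimulus at about its EC50 of 1 µM final; on the % scale 0 is the no-effect control and ±100 the full control effect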); conditions: Jurkat NFAT-bla M1, carbachol, beta-lactamase ratio, 5 h
# Summary of the method: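 Jurkat cells with NFAT-driven β-lactamase reporter and co-expressed M1 receptor, stimulated with carbachol (final 1 uM, ~EC50), compound titration, 5 h at 37 °C. CCF4 loaded 1 h at RT; 460/530 nm ratio gave %activity and AC50.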
# [3] = Stat Signaling Pathway (AID 446; active means well fitted curve in either direction with a large enough effect, not every such curve was filed as active;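 further: ME-180 cervical cancer cells given 40 pM IL-6 alongside compound; SIE-controlled beta-lactamase reporter measured as 460/530 nm FRET emission ratio; on the % scale 0 is the no-effect control and ±100 the full control effect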); conditions: ME-180 (cervical carcinoma) SIE beta-lactamase reporter, IL-6 stimulated, 5 h
# Summary of the method: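 IL-6/STAT signaling read in ME-180 cells via an SIE beta-lactamase reporter. Stimulus was 40 pM IL-6 (its AC50) for 5 hrs, so both activation and inhibition register.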
# [4] = target: Mitogen-activated protein kinase 10 (Mus musculus) (UniProt Q61831); assay: JNK3 AlphaScreen Assay (AID 530; active means well fitted curve in either direction with a large enough effect, not every such curve was filed as active;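 further: kinase came from lysate of stimulated human HepG2 cells; signal reports phosphorylation of biotinylated GST-cJun 1-79 at Ser73 with 10 µM ATP; on the % scale 0 is the no-effect control and ±100 the full control effect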); conditions: JNK3 lysate, c-Jun phosphorylation; series mostly up to 57.1 µM
# Summary of the method: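 qHTS format: compounds tested as titrations against IL-1beta/TNF-alpha-activated HepG2 lysate JNK3 with biotin-GST-cJun substrate and 10 uM ATP at room temperature. Loss of anti-phospho-cJun AlphaScreen signal indicates inhibition.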
# [5] = target: 3',5'-cyclic-AMP phosphodiesterase 4B (Homo sapiens) (UniProt Q07343); assay: qHTS Assay for Inhibitors of PDE-IV (AID 607; active means well fitted activation curve with a large enough effect in the main read-out, with a control signal flat, not every such curve was filed as active; further: % of control where 0% means no effect); conditions: HEK293 ACTOne CNG channel cells, membrane potential fluorescence; series mostly up to 22.9 µM
# 3',5'-cyclic-AMP phosphodiesterase 4B (Homo sapiens), sequence (Q07343 whole entry, looked up): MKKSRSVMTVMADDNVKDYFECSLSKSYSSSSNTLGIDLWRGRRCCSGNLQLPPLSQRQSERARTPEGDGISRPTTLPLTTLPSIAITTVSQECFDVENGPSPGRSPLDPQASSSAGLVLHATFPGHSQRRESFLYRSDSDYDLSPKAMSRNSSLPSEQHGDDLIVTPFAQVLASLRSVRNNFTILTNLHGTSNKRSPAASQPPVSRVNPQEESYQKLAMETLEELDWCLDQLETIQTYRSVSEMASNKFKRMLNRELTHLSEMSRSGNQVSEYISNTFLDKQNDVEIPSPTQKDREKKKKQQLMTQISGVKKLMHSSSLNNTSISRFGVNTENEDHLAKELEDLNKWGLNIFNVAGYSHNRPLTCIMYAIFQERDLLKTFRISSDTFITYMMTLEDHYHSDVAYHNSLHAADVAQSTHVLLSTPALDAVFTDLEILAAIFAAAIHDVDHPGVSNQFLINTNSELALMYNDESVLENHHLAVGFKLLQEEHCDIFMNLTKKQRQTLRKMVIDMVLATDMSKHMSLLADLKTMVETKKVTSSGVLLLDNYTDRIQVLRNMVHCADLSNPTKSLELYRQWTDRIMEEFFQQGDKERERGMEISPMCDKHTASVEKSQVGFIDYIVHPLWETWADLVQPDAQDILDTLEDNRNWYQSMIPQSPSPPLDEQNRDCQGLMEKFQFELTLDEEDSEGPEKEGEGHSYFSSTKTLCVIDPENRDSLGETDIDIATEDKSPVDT
# Summary of the method: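 Live HEK293 cells with a modified cyclic nucleotide-gated (CNG) channel report intracellular cAMP via membrane-potential dye fluorescence (ex 535/em 590 nm). Endogenous PDE-IV was targeted. Compounds were tested at up to 22.9 uM final; RO 20-1724 100 uM served as control.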
# [6] = target: Guanine nucleotide-binding protein G(i) subunit alpha-1 (Homo sapiens) (UniProt P63096); assay: qHTS Assay for Inhibitors of RGS12 GoLoco Motif Activity (Green Fluorophore) (AID 879); conditions: Galphai1/FITC-RGS12 GoLoco peptide, fluorescence polarization; series mostly up to 57.1 µM;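 further: 0% = labeled peptide with Gαi1 and full inhibition = labeled peptide alone without protein; negative values mean loss of peptide binding seen as reduced polarization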
# Guanine nucleotide-binding protein G(i) subunit alpha-1 (Homo sapiens), sequence (P63096 whole entry, looked up): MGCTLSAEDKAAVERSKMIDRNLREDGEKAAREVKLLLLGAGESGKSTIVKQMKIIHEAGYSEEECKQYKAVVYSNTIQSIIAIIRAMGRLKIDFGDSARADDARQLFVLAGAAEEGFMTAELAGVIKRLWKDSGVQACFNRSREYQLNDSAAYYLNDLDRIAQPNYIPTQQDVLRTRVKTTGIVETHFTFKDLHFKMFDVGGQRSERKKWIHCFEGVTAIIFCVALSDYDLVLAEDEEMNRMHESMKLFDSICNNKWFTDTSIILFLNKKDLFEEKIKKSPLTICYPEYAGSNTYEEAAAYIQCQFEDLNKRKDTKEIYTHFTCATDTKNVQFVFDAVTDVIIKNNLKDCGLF
# Summary of the method: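 Fluorescence polarization assay: 50 nM Gαi1 with 10 nM FITC-labeled RGS12 GoLoco peptide in 10 mM Tris pH 7.5, 150 mM NaCl, 0.1 mM GDP, 0.05% NP40, 10 min at room temperature with compound.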
# [7] = target: Muscarinic acetylcholine receptor M1 (Rattus norvegicus) (UniProt P08482); assay: qHTS Assay for Antagonists of Acetylcholine Muscarinic M1 Receptor: Measurement of IP-One Response (AID 944); conditions: CHO-M1 cells, IP-One HTRF, antagonist mode; series mostly up to 46.1 µM; further: nearly all actives have a fitted effect of over 75% in size
# Summary of the method: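 CHO cells expressing rat M1 receptor, recovered overnight, were pre-incubated 10 min with compound, then stimulated 30 min with carbachol at EC80 (200 nM) in LiCl-containing buffer, pH 7.4. IP1 accumulation was read by HTRF (620/665 nm).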
# [8] = target: Pyruvate kinase (Leishmania mexicana) (UniProt Q27686); assay: qHTS Validation Assay for Inhibitors of Leishmania Mexicana Pyruvate Kinase (AID 945);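 further: 0% = DMSO only neutral control wells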; conditions: purified L. mexicana pyruvate kinase, enzyme activity, E451W mutant enzyme; series mostly up to 57.5 µM
# Pyruvate kinase (Leishmania mexicana), sequence (Q27686 2-499 E452W): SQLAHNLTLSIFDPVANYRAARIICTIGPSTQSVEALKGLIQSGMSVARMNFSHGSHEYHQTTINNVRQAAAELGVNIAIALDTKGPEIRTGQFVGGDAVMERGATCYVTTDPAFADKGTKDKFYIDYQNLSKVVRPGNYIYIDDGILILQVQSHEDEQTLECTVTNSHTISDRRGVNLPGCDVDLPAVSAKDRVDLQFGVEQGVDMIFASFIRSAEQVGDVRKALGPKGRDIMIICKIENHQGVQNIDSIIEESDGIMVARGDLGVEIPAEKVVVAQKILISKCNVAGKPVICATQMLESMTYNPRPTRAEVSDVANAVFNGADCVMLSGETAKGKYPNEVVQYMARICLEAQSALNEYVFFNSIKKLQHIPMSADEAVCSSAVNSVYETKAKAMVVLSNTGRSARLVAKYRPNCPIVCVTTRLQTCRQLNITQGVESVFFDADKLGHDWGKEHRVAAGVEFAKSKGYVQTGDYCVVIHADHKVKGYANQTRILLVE
# Summary of the method: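 Read-out: luminescence from PKLight stop/detection reagent, data normalized to DMSO. Reaction: 0.2 nM E451W LmPYK, 0.5 mM PEP, 0.1 mM ADP, pH 7.2, 1 h room temperature.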
# [9] = target: Pyruvate kinase PKM (Homo sapiens) (UniProt P14618); assay: qHTS Assay for Activators of Human Muscle Pyruvate Kinase (AID 954; active means well fitted curve in the direction sought with a large enough effect, not every such curve was filed as active;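 further: 0% = uninhibited enzyme and -100% = no enzyme or full thiadiazolimine inhibition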); conditions: purified human muscle pyruvate kinase, luciferase-coupled luminescence, 1 h; series mostly up to 57.5 µM
# Pyruvate kinase PKM (Homo sapiens), sequence (P14618 whole entry, looked up): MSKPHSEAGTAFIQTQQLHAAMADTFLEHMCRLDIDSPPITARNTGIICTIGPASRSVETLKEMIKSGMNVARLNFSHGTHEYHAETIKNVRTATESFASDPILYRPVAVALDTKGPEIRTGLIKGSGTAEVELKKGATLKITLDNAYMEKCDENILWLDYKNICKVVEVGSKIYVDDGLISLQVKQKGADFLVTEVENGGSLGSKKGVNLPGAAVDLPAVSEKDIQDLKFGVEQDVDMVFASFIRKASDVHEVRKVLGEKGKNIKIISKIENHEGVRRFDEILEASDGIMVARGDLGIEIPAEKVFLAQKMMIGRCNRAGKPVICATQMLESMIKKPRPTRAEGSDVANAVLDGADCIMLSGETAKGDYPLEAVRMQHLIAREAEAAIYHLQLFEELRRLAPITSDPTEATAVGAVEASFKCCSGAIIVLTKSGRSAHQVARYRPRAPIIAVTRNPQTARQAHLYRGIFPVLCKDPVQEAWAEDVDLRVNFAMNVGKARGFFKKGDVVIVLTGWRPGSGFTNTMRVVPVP
# Summary of the method: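 Enzyme was run at intermediate activity so both inhibitors and activators could be detected. ATP formed from ADP and PEP by 0.1 nM human PKM2 during a 1 h room-temperature incubation was quantified by coupled luciferase luminescence.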
# [10] = target: Alpha-galactosidase A (Homo sapiens) (UniProt P06280); assay: Counterscreen for Glucocerebrosidase Inhibitors: qHTS Assay for Human alpha-Galactosidase at pH 4.5 (AID 992); conditions: purified enzyme, fluorogenic substrate; series mostly up to 76.9 µM; further: 0% is about no effect
# Alpha-galactosidase A (Homo sapiens), sequence (P06280 whole entry, looked up): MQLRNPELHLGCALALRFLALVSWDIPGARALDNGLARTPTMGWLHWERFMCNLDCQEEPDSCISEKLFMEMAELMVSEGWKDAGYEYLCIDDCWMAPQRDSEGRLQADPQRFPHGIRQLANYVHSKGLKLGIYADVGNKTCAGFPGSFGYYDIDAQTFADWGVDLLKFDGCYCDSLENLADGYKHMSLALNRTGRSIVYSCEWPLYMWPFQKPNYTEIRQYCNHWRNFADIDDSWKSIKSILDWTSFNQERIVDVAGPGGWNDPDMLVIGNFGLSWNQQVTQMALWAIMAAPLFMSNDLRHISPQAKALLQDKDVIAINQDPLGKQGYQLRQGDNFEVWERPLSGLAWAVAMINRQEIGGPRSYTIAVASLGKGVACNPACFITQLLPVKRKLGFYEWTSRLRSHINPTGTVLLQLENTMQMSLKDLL
# Summary of the method: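 Read-out is 4-methylumbelliferone fluorescence (365 nm excitation, 440 nm emission) after a pH 10 NaOH/glycine stop. Reactions held 2 nM enzyme and 80 uM substrate at pH 4.5 for 20 min at room temperature.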
# [11] = qHTS Assay for Lipid Storage Modulators (AID 1519; calls by dose curve); conditions: Drosophila S3 cells, BODIPY lipid droplet/cell ratio, laser cytometry, cells loaded with oleic acid
# Summary of the method: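 Cells seeded at 5,000 per well were treated with compounds over a concentration series and loaded with oleic acid (400 uM, as added). Lipid droplet fluorescence (488 nm excitation, 500-530 nm channel) was read by laser-scanning cytometry and normalized to 20 uM Triacsin C.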
# [12] = target: DNA repair nuclease/redox regulator APEX1 (Homo sapiens) (UniProt P27695); assay: qHTS Validation Assay for Inhibitors of the Human Apurinic/apyrimidinic Endonuclease 1 (APE1) (AID 1705); conditions: purified APE1 endonuclease activity, fluorescence, titration; series mostly up to 57.1 µM
# Summary of the method: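 Human APE1 was preincubated with compound for 15 min at room temperature, then 50 nM (final) THF-abasic double-stranded DNA substrate bearing 5'-TAMRA and 3'-BHQ-2 was added. Incision-driven fluorescence rise (ex 525/em 598 nm) was read kinetically.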
# [13] = Counterscreen for APE1 Inhibitors: Fluorescent Dye Displacement Validation Assay (AID 1707); conditions: fluorescent dye displacement from DNA; series mostly up to 57.1 µM;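 further: plate controls were ThO with dsDNA and no compound for no effect and ThO without dsDNA for full effect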
# Summary of the method: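 ThO 250 nM + dsDNA 50 nM (THF abasic site, 5'-TAMRA), Tris-HCl pH7.5/50mM NaCl/2 mM MgCl2/0.01% Tween-20; compounds pin-transferred; ex 480/em 540 nm endpoint. Neutral = no compound; no-DNA ThO wells = negative control.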
# [14] = qHTS for differential inhibitors of proliferation of Plasmodium falciparum line GB4 (AID 1816); conditions: Potency: Plasmodium falciparum GB4 proliferation inhibition; series mostly up to 28.7 µM;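 further: potency means the concentration at half of the fitted maximal effect; parasite growth measured after 72 h incubation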
# [15] = qHTS for differential inhibitors of proliferation of Plasmodium falciparum line 3D7 (AID 1876); further: potency means the concentration at half of the fitted maximal effect; conditions: P. falciparum 3D7 proliferation inhibition; series mostly up to 28.7 µM
# [16] = qHTS for differential inhibitors of proliferation of Plasmodium falciparum line D10 (AID 1877); conditions: series mostly up to 28.7 µM;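 further: potency means the concentration at half of the fitted maximal effect; parasites grown with compound for 72 h before DNA staining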
# [17] = qHTS for differential inhibitors of proliferation of Plasmodium falciparum line Dd2 (AID 1882); conditions: Potency: Plasmodium falciparum Dd2 proliferation inhibition; series mostly up to 28.7 µM; further: potency means the concentration at half of the fitted maximal effect; nearly all actives have a fitted effect of over 65% in size
# Summary of the method: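 SYBR Green I DNA fluorescence read-out, ex 485/em 535 nm. Signals were normalized to 0.29 uM artemisinin and DMSO wells, then corrected using vehicle-only plates flanking each stack. Parasite growth ran 72 h in erythrocytes before lysis.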
# [18] = qHTS for differential inhibitors of proliferation of Plasmodium falciparum line W2 (AID 1883); conditions: Potency: Plasmodium falciparum W2 proliferation inhibition; series mostly up to 28.7 µM;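 further: potency means the concentration at half of the fitted maximal effect; parasites grown with compound for 72 h before lysis and staining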
# [19] = qHTS for differential inhibitors of proliferation of Plasmodium falciparum line HB3 (AID 1886); conditions: Potency: Plasmodium falciparum HB3 proliferation inhibition; series mostly up to 28.7 µM;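 further: potency means the concentration at half of the fitted maximal effect; parasites grown with compound for 72 h before SYBR Green readout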
# [20] = target: Ferritin light chain (Equus caballus) (UniProt P02791); assay: qHTS Validation Assay for Identification of Novel General Anesthetics (AID 2323); conditions: horse apoferritin, anesthetic-site fluorescent probe displacement; series mostly up to 76.9 µM; further: on the % scale 0 is the no-effect control and ±100 the full control effect
# Summary of the method: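 Competitive displacement of profluorescent 1-aminoanthracene (1-AMA, 50% saturated solution in PBS) from 10 uM horse-spleen apoferritin. Compounds incubated 10 min at room temperature; fluorescence read at 380 nm excitation/535 nm emission, normalized to free 1-AMA and complex, fitted with four-parameter Hill equation.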
# [21] = target: ATP-dependent DNA helicase Q1 (Homo sapiens) (UniProt P46063); assay: qHTS Validation Assay for Inhibitors of RecQ-Like Dna Helicase 1 (RECQ1) (AID 2353); conditions: recombinant RECQ1 helicase DNA unwinding assay; series mostly up to 25.6 µM;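 further: plate controls were DMSO vehicle for no effect and enzyme-free control for full effect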
# ATP-dependent DNA helicase Q1 (Homo sapiens), sequence (P46063 whole entry, looked up): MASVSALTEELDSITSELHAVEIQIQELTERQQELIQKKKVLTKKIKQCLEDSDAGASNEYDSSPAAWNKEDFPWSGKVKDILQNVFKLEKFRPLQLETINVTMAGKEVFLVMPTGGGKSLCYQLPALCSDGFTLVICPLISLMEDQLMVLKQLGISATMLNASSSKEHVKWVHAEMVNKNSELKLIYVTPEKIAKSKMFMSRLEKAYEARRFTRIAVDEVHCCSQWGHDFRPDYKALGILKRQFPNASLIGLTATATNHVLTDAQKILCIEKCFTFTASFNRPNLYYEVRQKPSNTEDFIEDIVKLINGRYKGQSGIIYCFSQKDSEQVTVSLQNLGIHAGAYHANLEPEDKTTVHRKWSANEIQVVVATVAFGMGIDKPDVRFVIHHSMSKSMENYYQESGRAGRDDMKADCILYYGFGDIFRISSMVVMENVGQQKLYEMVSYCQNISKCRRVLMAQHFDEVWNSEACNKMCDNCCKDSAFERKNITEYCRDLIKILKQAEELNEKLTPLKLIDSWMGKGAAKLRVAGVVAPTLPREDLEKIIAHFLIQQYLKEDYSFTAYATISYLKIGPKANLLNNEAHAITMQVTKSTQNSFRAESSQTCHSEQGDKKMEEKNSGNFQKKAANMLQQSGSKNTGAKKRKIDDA
# Summary of the method: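 50 nM RECQ1T1 preincubated 15 min with compound in Tris pH 8.0 buffer with MgCl2, DTT, Tween-20 and 2.5 ug/ml poly(dI-dC); started with 200 nM TAMRA/BHQ-2 forked duplex and 2 mM ATP. Unwinding read as fluorescence (525/598 nm), two reads 2 h apart.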
# [22] = target: RecQ-like DNA helicase BLM (Homo sapiens) (UniProt P54132); assay: qHTS Validation Assay for Inhibitors of Bloom's syndrome helicase (BLM) (AID 2364); conditions: BLM helicase DNA unwinding, fluorescence, in vitro; series mostly up to 57.1 µM;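 further: plate controls were DMSO vehicle for no effect and enzyme-free control for full effect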
# RecQ-like DNA helicase BLM (Homo sapiens), sequence (P54132 whole entry, looked up): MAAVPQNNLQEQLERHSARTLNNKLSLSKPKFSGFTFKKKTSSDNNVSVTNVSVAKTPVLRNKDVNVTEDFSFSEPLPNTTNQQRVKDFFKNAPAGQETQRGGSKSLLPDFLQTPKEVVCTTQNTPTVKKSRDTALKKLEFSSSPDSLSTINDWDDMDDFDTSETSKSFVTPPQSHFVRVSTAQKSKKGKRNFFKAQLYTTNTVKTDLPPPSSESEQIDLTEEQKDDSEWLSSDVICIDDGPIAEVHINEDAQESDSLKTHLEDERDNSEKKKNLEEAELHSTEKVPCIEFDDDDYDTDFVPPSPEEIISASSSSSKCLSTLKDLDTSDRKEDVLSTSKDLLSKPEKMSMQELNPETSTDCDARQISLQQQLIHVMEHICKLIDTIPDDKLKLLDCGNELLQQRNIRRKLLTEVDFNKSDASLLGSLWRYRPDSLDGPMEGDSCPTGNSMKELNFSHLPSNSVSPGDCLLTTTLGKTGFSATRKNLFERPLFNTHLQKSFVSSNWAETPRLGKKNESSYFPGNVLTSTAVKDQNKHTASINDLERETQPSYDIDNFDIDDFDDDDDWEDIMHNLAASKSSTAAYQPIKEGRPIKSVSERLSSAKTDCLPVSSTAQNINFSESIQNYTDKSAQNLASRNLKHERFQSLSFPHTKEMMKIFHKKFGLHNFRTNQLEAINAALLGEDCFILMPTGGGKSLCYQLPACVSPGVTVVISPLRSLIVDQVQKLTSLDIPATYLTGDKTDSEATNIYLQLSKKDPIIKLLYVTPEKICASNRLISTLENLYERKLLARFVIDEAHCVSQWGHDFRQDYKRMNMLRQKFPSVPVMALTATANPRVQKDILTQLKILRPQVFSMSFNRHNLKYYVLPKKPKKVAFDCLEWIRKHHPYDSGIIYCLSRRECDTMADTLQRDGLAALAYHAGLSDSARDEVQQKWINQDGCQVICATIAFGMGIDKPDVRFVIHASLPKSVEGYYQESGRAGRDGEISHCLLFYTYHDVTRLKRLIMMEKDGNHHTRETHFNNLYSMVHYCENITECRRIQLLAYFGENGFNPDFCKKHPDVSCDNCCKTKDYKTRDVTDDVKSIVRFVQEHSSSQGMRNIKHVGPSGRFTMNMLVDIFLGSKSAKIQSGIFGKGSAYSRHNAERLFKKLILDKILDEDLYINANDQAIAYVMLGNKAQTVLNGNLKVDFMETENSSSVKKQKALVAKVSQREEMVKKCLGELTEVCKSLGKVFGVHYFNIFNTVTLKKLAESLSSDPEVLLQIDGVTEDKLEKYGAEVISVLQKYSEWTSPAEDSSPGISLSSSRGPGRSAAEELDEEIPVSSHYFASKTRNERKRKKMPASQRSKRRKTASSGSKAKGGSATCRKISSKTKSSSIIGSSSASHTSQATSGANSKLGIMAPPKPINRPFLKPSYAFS
# Summary of the method: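 50 nM BLM preincubated 15 min at room temperature with compound in pH 8.0 Tris buffer containing 2.5 ug/ml poly(dI-dC); started with 200 nM TAMRA/BHQ-2 forked duplex and 2 mM ATP (final). Unwinding read as TAMRA fluorescence increase, two reads 2 h apart.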
# [23] = Validation screen for small molecules that induce DNA re-replication in MCF 10A normal breast cells (AID 463097); conditions: MCF 10A cells, DNA re-replication phenotype imaging; series mostly up to 46.1 µM; further: 0% is about no effect; nearly all actives have a fitted effect of over 60% in size
# Summary of the method: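 Readout: Hoechst nuclear fluorescence intensity, 405 ex / 500-530 em, by scanning plate imager; re-replication scored as increase in nuclei with elevated DNA content. Cells exposed to compound 48 hr, 37 C, 5% CO2 beforehand.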
# [24] = Quantitative high throughput screen for delayed death inhibitors of the malarial parasite plastid, 96 hour incubation (AID 488745); conditions: Plasmodium falciparum growth; series mostly up to 28.7 µM; further: potency means the concentration at half of the fitted maximal effect; nearly all actives have a fitted effect of over 70% in size
# Summary of the method: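 P. falciparum carrying an integrated firefly luciferase reporter, grown in erythrocytes (2% hematocrit, 0.1% parasitemia final) in RPMI 1640/0.5% Albumax, was exposed to compound for 96 h (two generations) at 37 C, 5% CO2. Luminescence decrease indicated growth inhibition.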
# [25] = Quantitative high throughput screen for delayed death inhibitors of the malarial parasite plastid, 48 hour incubation (AID 488752); conditions: Plasmodium falciparum growth; series mostly up to 28.7 µM; further: potency means the concentration at half of the fitted maximal effect; nearly all actives have a fitted effect of over 65% in size
# Summary of the method: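 Erythrocytes infected with P. falciparum carrying an integrated firefly luciferase reporter (2% hematocrit, 0.1% parasitemia final) were exposed to compounds in RPMI 1640/0.5% Albumax for 48 h at 37 C, 5% CO2. Growth inhibition was scored as reduced luminescence.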
# [26] = target: Thyrotropin receptor (Homo sapiens) (UniProt P16473); assay: qHTS Assay for Antagonists of the Thyroid Stimulating Hormone Receptor (AID 488980); conditions: TSHR-expressing cells, cAMP antagonist read-out; series mostly up to 57.5 µM; further: 0% is about no effect
# Summary of the method: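 HEK293 cells transfected with human TSHR, suspended in HEPES-buffered HBSS with 70 uM RO 20-1724, were treated with compounds plus TSH at EC80 (4 nM final). cAMP was measured by competitive HTRF (cryptate anti-cAMP antibody, cAMP-d2 acceptor).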
# [27] = target: Thyrotropin-releasing hormone receptor (Homo sapiens) (UniProt P34981); assay: qHTS for Small Molecule Agonists and Allosteric Enhancers of Human TRH Receptor: Validation Screen for Agonists (AID 493127;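 active means calcium activation more than 3 SD above the typical response in the agonist read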;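 further: intracellular calcium rise by fluo-8 fluorescence before TRH EC20 addition; 0% is about no effect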); conditions: TRH receptor agonist cell assay; at 2 µM; stronger effect = higher value
# Summary of the method: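 TRHR-expressing cells were plated overnight in serum-containing medium, then loaded with fluo-8 calcium dye at room temperature for 30 min–1.5 h. After a 10 s baseline, compound was pin-transferred and calcium fluorescence (ex 480/em 530) read kinetically for agonist response.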
# [28] = target: Galactokinase (Homo sapiens) (UniProt P51570); assay: qHTS Validation Assay for Inhibitors of Human Galactokinase (GALK) (AID 493189); conditions: purified human GALK enzyme activity, qHTS 7-point titration; series mostly up to 57.5 µM; further: 0% is about no effect
# Galactokinase (Homo sapiens), sequence (P51570 whole entry, looked up): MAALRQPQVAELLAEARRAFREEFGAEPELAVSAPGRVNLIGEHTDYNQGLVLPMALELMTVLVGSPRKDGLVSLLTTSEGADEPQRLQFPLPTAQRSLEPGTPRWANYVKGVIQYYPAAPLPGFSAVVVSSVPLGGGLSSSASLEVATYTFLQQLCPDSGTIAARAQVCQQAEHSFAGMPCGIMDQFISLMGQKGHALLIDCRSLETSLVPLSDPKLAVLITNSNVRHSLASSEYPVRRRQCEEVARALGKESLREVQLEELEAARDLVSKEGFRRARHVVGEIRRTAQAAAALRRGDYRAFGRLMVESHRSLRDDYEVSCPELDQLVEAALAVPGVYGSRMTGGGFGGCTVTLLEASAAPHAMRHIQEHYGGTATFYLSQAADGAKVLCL
# Summary of the method: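 GALK (5 nM) with 35 uM ATP and 100 uM galactose in HEPES pH8.0, MgCl2, NaCl, DTT, BSA; 1 h at room temperature. Residual ATP read by Kinase-Glo Plus luminescence after 10 min.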
structure (smiles),measurement,setting,value
CCCNC[C@H](O)COc1ccccc1C(=O)CCc1ccccc1,"activity change, negative = inhibition",[1]; at 17.2 µM (top of the series),6.84% (inactive)
same,"activity change, negative = inhibition",[1]; at 38 µM (top of the series),18.1% (inactive) and 7.01% (inactive)
same,"activity change, negative = inhibition",[2]; at 17.2 µM (top of the series),3.46% (inactive)
same,"activity change, negative = inhibition",[2]; at 38 µM (top of the series),1.4% (inactive) and 9.3% (inactive)
same,"activity, negative = inhibition",[3]; at 17.2 µM (top of the series),-4.64% (inactive)
same,"activity, negative = inhibition",[3]; at 38 µM (top of the series),-19.1% (inactive) and -13.3% (inactive)
same,outcome,[4],inactive
same,Potency,[5],inactive
same,outcome,[6],inactive
same,Potency,[7],inactive
same,Potency,[8],inactive
same,outcome,[9],inactive
same,outcome,[10],inactive
same,"activity change, negative = inhibition",[11]; at 25.7 µM (top of the series),-1.16% (inactive)
same,"activity change, negative = inhibition",[11]; at 57.5 µM (top of the series),-2.08% (inactive)
same,max response,[11]; measured here: cell count channel max response,-11.4% and -51.8%
same,max response,[11]; measured here: lipid channel max response,-13.7% and -51.9%
same,Potency,[12],inactive
same,Potency,[13],inactive
same,Potency,[14],316 nM (active)
same,Potency,[15],891 nM (active)
same,Potency,[16],2000 nM (active)
same,Potency,[17],1120 nM (active)
same,Potency,[18],282 nM (active)
same,Potency,[19],1120 nM (active)
same,outcome,[20],inactive
same,Potency,[21],inactive
same,Potency,[22],inactive
same,outcome,[23],inactive
same,Potency,[24],2620 nM (active)
same,Potency,[25],2080 nM (active)
same,outcome,[26],inactive
same,activation,[27],3.19% (inactive)
same,outcome,[28],inactive
